The structures appear in SMILES notation. Inconclusive results are not listed. Unmarked numbers belong to inactive results. The source made the active and inactive calls. The call rests on the fitted dose curve; in most records, active means well fitted curve in the direction sought with a large enough effect; inconclusive means small, poorly fitted or top-dose-only effect, or another doubt; inactive means no such curve, though single readings can be large; an effect the other way counts as inactive or inconclusive.

Data on 35 molecules can be found in PubChem BioAssay (NCATS).
Potency means the concentration at half of the fitted maximal effect.

N-terminal Xaa-Pro-Lys N-methyltransferase 1 (Homo sapiens), sequence (Q9BV86 whole entry, looked up): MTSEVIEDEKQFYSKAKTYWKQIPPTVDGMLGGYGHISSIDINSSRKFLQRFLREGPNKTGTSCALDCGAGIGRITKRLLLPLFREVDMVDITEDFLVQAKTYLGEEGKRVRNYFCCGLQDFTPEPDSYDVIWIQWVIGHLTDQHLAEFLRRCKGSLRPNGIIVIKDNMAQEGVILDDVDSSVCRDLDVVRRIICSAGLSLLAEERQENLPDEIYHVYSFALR

System in one assay: not listed separately
Nature of the assay: qHTS of pediatric cancer cell lines to identify multiple opportunities for drug repurposing: Confirmatory screen for OHS-50 cells (AID 1347128).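 Further: compound exposure lasted 48 h at 37 degrees C; nearly all actives have a fitted effect of over 55% in size.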 On activity change, negative = cytotoxic: on the % scale 0 is the no-effect control and ±100 the full control effect. Particulars: OHS-50 osteosarcoma cells viability; series mostly up to 45.9 µM; activity change, negative = cytotoxic: at the top concentration. The essentials:
(§1)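 Cells (500-1,000/well) in growth media were settled 5 h at 37 degrees C, then given compounds for 48 h. Viability was read as CellTiter-Glo luminescence. Primary runs used MIPE at 11 points (0.78 nM-46 µM) and NPC at 8 points (0.59 nM-46 µM); follow-ups used 11 points.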
In general terms: Quantitative high-throughput screening tests each substance at several concentrations.
Regarding `COc1cc2nc(-c3ccc(N4CCN(C)CC4)cc3)nc(NCCN3CCOCC3)c2cc1OC`, the Potency was 0.117 µM (active).

On to `COc1cc2ncnc(Nc3ccc(F)c(Cl)c3)c2cc1OCCCN1CCOCC1`, for which the Potency is 38 µM (active).

Turning to `CN[C@@H](C)C(=O)N[C@H]1CN(C(=O)CC(C)C)CC[C@H]2CC[C@@H](C(=O)NC(c3ccccc3)c3ccccc3)N2C1=O`, the “activity change, negative = cytotoxic” value was -3.45%.

System in a further assay: not listed separately
Nature of the assay: qHTS of pediatric cancer cell lines to identify multiple opportunities for drug repurposing: Confirmatory screen for SK-N-SH cells (AID 1347129).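 Further: cells exposed to compound for 48 h before viability read; nearly all actives have a fitted effect of over 60% in size.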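 On activity change, negative = cytotoxic: plate controls were DMSO for no effect and bortezomib control for full effect.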 Particulars: SK-N-SH neuroblastoma cell viability; series mostly up to 46.1 µM; activity change, negative = cytotoxic: at the top concentration. The essentials:
as §1
Turning to `CO[C@H]1C[C@@H]2CC[C@@H](C)[C@@](O)(O2)C(=O)C(=O)N2CCCC[C@@H]2C(=O)O[C@H]([C@H](C)C[C@@H]2CC[C@H](OCCO)[C@H](OC)C2)CC(=O)[C@H](C)C=C(C)[C@@H](O)[C@@H](OC)C(=O)[C@H](C)C[C@H](C)C=CC=CC=C1C`, the “activity change, negative = cytotoxic” value is 7.55%.

Turning to `COc1ccc(-c2nc(N3CCOCC3)c3sc(CN(C)c4ncc(C(=O)NO)cn4)cc3n2)cn1`, the Potency was 5.9 µM (active).

Turning to `Cc1[nH]c(C=C2C(=O)Nc3ccc(S(=O)(=O)Cc4c(Cl)cccc4Cl)cc32)c(C)c1C(=O)N1CCC[C@H]1CN1CCCC1`, the Potency was 23.5 µM (active).

For `COc1cc2nc(-c3ccc(N4CCN(C)CC4)cc3)nc(NCCN3CCOCC3)c2cc1OC`, the Potency is 4.69 µM (active).

For `CC[C@@H]1C=C(C)C[C@H](C)C[C@H](OC)[C@H]2O[C@@](O)(C(=O)C(=O)N3CCCC[C@@H]3C(=O)O[C@H](C(C)=C[C@@H]3CC[C@H](Cl)[C@H](OC)C3)[C@H](C)[C@@H](O)CC1=O)[C@H](C)C[C@H]2OC`, the “activity change, negative = cytotoxic” value is 3.68%.

For `CNC1CCC(N(Cc2cccc(-c3ccncc3)c2)C(=O)c2sc3c(F)ccc(F)c3c2Cl)CC1` (stereo not given), the “activity change, negative = cytotoxic” value is 1.08%.

As to `COc1cc2ncnc(Nc3ccc(F)c(Cl)c3)c2cc1OCCCN1CCOCC1`, the Potency is 34 µM (active).

Consider `Cc1nnc(C(C)C)n1C1C[C@H]2CC[C@@H](C1)N2CC[C@H](NC(=O)C1CCC(F)(F)CC1)c1ccccc1` (stereo not given in full), for which the “activity change, negative = cytotoxic” value was 0.128%.

For the molecule `CO[C@H]1C[C@@H]2CC[C@@H](C)[C@@](O)(O2)C(=O)C(=O)N2CCCC[C@@H]2C(=O)O[C@H]([C@H](C)C[C@@H]2CC[C@H](OP(C)(C)=O)[C@H](OC)C2)CC(=O)[C@H](C)C=C(C)[C@@H](O)[C@@H](OC)C(=O)[C@H](C)C[C@H](C)C=CC=CC=C1C`, the “activity change, negative = cytotoxic” value is -29.4%.

Turning to `Cc1cc(OCCCc2c(C(=O)O)n(Cc3cccnc3)c3c(-c4c(COc5ccc(N6CCN([S+](C)(=O)[O-])CC6)cc5)nn(C)c4C)cccc23)cc(C)c1Cl`, the “activity change, negative = cytotoxic” value was -13.9%.

As to `CN[C@@H](C)C(=O)N[C@H]1CN(C(=O)CC(C)C)CC[C@H]2CC[C@@H](C(=O)NC(c3ccccc3)c3ccccc3)N2C1=O`, the “activity change, negative = cytotoxic” value is 8.11%.

Consider `CC=C(C)C(=O)O[C@H]1C(C)=C[C@]23C(=O)[C@@H](C=C(CO)[C@@H](O)[C@]12O)[C@H]1[C@@H](C[C@H]3C)C1(C)C`, for which the “activity change, negative = cytotoxic” value was -2.67%.

The next assay concerns the target N-terminal Xaa-Pro-Lys N-methyltransferase 1 (Homo sapiens) (UniProt Q9BV86). Kind of assay: qHTS Assay for Inhibitors of N-terminal methyltransferase 1 (NTMT1): LOPAC validation of the NTMT1 SAHH-coupled ThioGlo3 Assay (AID 1347143). Further: nearly all actives have a fitted effect of over 70% in size. On activity change, negative = inhibition: on the % scale 0 is the no-effect control and ±100 the full control effect. Particulars: recombinant NTMT1, SAHH-coupled ThioGlo3 fluorescence; series mostly up to 114 µM; activity change, negative = inhibition: at the top concentration. The essentials: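 Fluorescence read-out (excitation 340nm, emission 450nm) of SAH-derived thiol, measured via SAHH coupling and ThioGlo3, taken immediately and after a 30 min room-temperature reaction, then normalized to the background read. Enzyme: NTMT1 at 125nM; cofactor SAM 100uM in the added reagent.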
`CC(=O)CCCCn1c(=O)c2c(ncn2C)n(C)c1=O`: the “activity change, negative = inhibition” value is -16.6%.

As for `CN(C)CCC(c1ccccc1)c1ccccn1` (stereo not given), the “activity change, negative = inhibition” value was -14.4%.

With `CC(=O)O[C@]1(C(C)=O)CC[C@H]2[C@@H]3C=C(Cl)C4=CC(=O)[C@@H]5C[C@@H]5[C@]4(C)[C@H]3CC[C@@]21C`, the “activity change, negative = inhibition” value is -2.91%.

Turning to `CC(=O)N[C@@H](CS)C(=O)O`, the “activity change, negative = inhibition” value was 42.5%.

As for `NC(N)=Nc1nc(CSCC/C(N)=N/S(N)(=O)=O)cs1`, the “activity change, negative = inhibition” value is -0.294%.

For the molecule `COC(=O)[C@@H]1[C@H]2C[C@H]3c4[nH]c5ccccc5c4CCN3C[C@@H]2CC[C@@H]1O`, the Potency was 79.4 µM (active).

`O=c1c(-c2ccc(O)cc2)coc2cc(O)ccc12`: the Potency is 50.1 µM (active).

As for `CC(C)NCC(O)COc1cccc2[nH]ccc12` (stereo not given), the “activity change, negative = inhibition” value is -17.5%.

Turning to `CC(=O)c1ccc(S(=O)(=O)NC(=O)NC2CCCCC2)cc1`, the “activity change, negative = inhibition” value is -10.4%.

For the molecule `Clc1ccc(Cn2c(CN3CCCC3)nc3ccccc32)cc1`, the “activity change, negative = inhibition” value is -18%.

With `CC(C)OC(=O)C(C)(C)Oc1ccc(C(=O)c2ccc(Cl)cc2)cc1`, the “activity change, negative = inhibition” value is 3.89%.

On to `CCN(CC)CCOC(=O)c1ccc(N)cc1`, for which the “activity change, negative = inhibition” value is -7.25%.

On to `CCCNC(=O)NS(=O)(=O)c1ccc(Cl)cc1`, for which the “activity change, negative = inhibition” value was -20.7%.

Consider `O=C1NCC2(CCN(CCc3ccccc3)CC2)O1`, for which the “activity change, negative = inhibition” value was -10.9%.

Consider `C[N+](C)(C)CCCCCC[N+](C)(C)C`, for which the Potency entry was “inactive”.

For `Cc1cccc(C)c1OCC(C)N` (stereo not given), the “activity change, negative = inhibition” value was -28%.

Consider `O=C1NC(=O)C(c2ccccc2)(c2ccccc2)N1`, for which the “activity change, negative = inhibition” value was -8.4%.

As for `CCN1CCC[C@H]1CNC(=O)c1cc(S(N)(=O)=O)ccc1OC`, the “activity change, negative = inhibition” value was -9.76%.

Turning to `O=C(NCCN1CCOCC1)c1ccc(Cl)cc1`, the “activity change, negative = inhibition” value is -7.66%.

Turning to `COc1ccccc1N1CCN(CCCNc2cc(=O)n(C)c(=O)n2C)CC1`, the “activity change, negative = inhibition” value was -18.9%.

Consider `CC(C)(C)c1ccc(C(O)CCCN2CCC(C(O)(c3ccccc3)c3ccccc3)CC2)cc1` (stereo not given), for which the “activity change, negative = inhibition” value was -12.1%.

With `CCCCC1C(=O)N(c2ccccc2)N(c2ccccc2)C1=O`, the “activity change, negative = inhibition” value was -9.63%.

With `CCN(CC)CCNC(=O)c1ccc(N)cc1`, the “activity change, negative = inhibition” value was -16.1%.

A further assay concerns Zika virus NS2B-NS3 protease (unlinked). Kind of assay: Optimization of GU AMC qHTS for Zika virus inhibitors: Unlinked NS2B-NS3 protease assay (AID 1347151). Further: nearly all actives have a fitted effect of over 80% in size.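 On activity change, negative = inhibition: 0% = no-inhibitor control and -100% = no-enzyme control.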 Particulars: recombinant ZIKV NS2B-NS3 protease, fluorogenic AMC substrate; series mostly up to 52.5 µM; activity change, negative = inhibition: at the top concentration. The method, boiled down:
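Fluorescence read-out (340 nm ex / 450 nm em) of AMC peptide cleavage, taken immediately and after 15 min at room temperature (~20% conversion). Enzyme was the unlinked NS2B–NS3 complex at 25 nM in Tris pH 8.0 buffer.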
With `CC(=O)CCCCn1c(=O)c2c(ncn2C)n(C)c1=O`, the “activity change, negative = inhibition” value was 5.83%.

For `CN(C)CCC(c1ccccc1)c1ccccn1` (stereo not given), the “activity change, negative = inhibition” value was 2%.

For `CC(=O)O[C@]1(C(C)=O)CC[C@H]2[C@@H]3C=C(Cl)C4=CC(=O)[C@@H]5C[C@@H]5[C@]4(C)[C@H]3CC[C@@]21C`, the “activity change, negative = inhibition” value is -2.03%.

Turning to `CC(=O)N[C@@H](CS)C(=O)O`, the “activity change, negative = inhibition” value was 3.91%.

On to `NC(N)=Nc1nc(CSCC/C(N)=N/S(N)(=O)=O)cs1`, for which the “activity change, negative = inhibition” value was 3.24%.

For `COC(=O)[C@@H]1[C@H]2C[C@H]3c4[nH]c5ccccc5c4CCN3C[C@@H]2CC[C@@H]1O`, the “activity change, negative = inhibition” value was -26.5%.

Turning to `O=c1c(-c2ccc(O)cc2)coc2cc(O)ccc12`, the Potency is 29.9 µM (active).

On to `CC(C)NCC(O)COc1cccc2[nH]ccc12` (stereo not given), for which the “activity change, negative = inhibition” value is -9.18%.

For `CC(=O)c1ccc(S(=O)(=O)NC(=O)NC2CCCCC2)cc1`, the “activity change, negative = inhibition” value is 5.02%.

Regarding `Clc1ccc(Cn2c(CN3CCCC3)nc3ccccc32)cc1`, the “activity change, negative = inhibition” value is -5.18%.

Consider `CCN(CC)CCOC(=O)c1ccc(N)cc1`, for which the “activity change, negative = inhibition” value was 5.22%.

For `CCCNC(=O)NS(=O)(=O)c1ccc(Cl)cc1`, the “activity change, negative = inhibition” value was -2.4%.

Turning to `O=C1NCC2(CCN(CCc3ccccc3)CC2)O1`, the “activity change, negative = inhibition” value was -2.3%.

In the case of `C[N+](C)(C)CCCCCC[N+](C)(C)C`, the Potency entry is “inactive”.

For the molecule `Cc1cccc(C)c1OCC(C)N` (stereo not given), the “activity change, negative = inhibition” value is 1.18%.

Consider `O=C1NC(=O)C(c2ccccc2)(c2ccccc2)N1`, for which the “activity change, negative = inhibition” value was 3.91%.

Consider `CCN1CCC[C@H]1CNC(=O)c1cc(S(N)(=O)=O)ccc1OC`, for which the “activity change, negative = inhibition” value is 5.46%.

On to `O=C(NCCN1CCOCC1)c1ccc(Cl)cc1`, for which the “activity change, negative = inhibition” value was -1.45%.

`COc1ccccc1N1CCN(CCCNc2cc(=O)n(C)c(=O)n2C)CC1`: the “activity change, negative = inhibition” value is -5.17%.

In the case of `CC(C)(C)c1ccc(C(O)CCCN2CCC(C(O)(c3ccccc3)c3ccccc3)CC2)cc1` (stereo not given), the “activity change, negative = inhibition” value was -3.89%.

On to `CCCCC1C(=O)N(c2ccccc2)N(c2ccccc2)C1=O`, for which the “activity change, negative = inhibition” value is -16.1%.

For the molecule `CCN(CC)CCNC(=O)c1ccc(N)cc1`, the “activity change, negative = inhibition” value is 6.65%.
